Bioassay records from PubChem.
Sampled rows, rich in hits. Any-hit rate of the full collection: about 4.7%.
CCHFV vOTU inh: blocks the CCHF virus ovarian tumor domain protease; actives 0.55% (n = 370,000); CCHFV vOTU protease, Pep-AMC fluorescence; inhibition, % at 11.5 µM; further: 0% = vehicle wells with enzyme and 100% = no enzyme wells
VHR inh abs: inhibitors of human VHR1 phosphatase (DUSP3); P51452; recombinant VHR phosphatase, pNPP absorbance; inhibition, % at 13.3 µM; actives 0.52% (n = 290,000); AID 1654; in the data active means inhibition above about 50%
Target sequence (P51452 whole entry, looked up): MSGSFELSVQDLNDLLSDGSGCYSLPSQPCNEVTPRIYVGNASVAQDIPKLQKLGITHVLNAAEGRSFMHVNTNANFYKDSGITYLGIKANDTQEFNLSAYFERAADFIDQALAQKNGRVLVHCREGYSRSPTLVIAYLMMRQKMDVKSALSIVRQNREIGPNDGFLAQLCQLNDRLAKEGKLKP
Mtb FBA inh: inhibitors of M. tuberculosis fructose-bisphosphate aldolase; P9WQA3; inhibition, % at 1 µM; purified M. tuberculosis FBA, fluorescence read-out; actives 2.3% (n = 360,000); in the data active means inhibition above about 27%;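 further: 0% = vehicle and 100% = reference inhibitor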
Target sequence (P9WQA3 whole entry, looked up): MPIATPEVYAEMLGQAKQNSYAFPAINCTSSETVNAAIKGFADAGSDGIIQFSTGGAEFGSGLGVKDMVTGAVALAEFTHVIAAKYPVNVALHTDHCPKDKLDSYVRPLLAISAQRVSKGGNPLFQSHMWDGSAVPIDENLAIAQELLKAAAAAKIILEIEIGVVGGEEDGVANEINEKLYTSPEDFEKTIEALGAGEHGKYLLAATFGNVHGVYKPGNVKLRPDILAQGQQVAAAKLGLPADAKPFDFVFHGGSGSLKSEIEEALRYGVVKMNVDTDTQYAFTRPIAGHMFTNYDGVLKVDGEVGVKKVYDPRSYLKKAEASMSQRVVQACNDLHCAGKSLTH
3CLpro inhibitor: SARS-CoV 3CLpro protease inhibition; inhibition, % at 6 µM; recombinant SARS-CoV 3CLpro, quenched FRET peptide cleavage; actives 0.14% (n = 290,000); in the data active means inhibition above about 12%
GDH-TPI counter: inhibits GDH-TPI coupling enzymes, artifact for Mtb FBA screen. GDH-TPI coupled enzyme counterscreen, NADH absorbance. AID 588335. actives 1.2% (n = 360,000). inhibition, % at 4.8 µM;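 further: 0% = DMSO wells and 100% = wells lacking the enzyme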
RecA splice inh: inhibitors of M. tuberculosis RecA intein splicing; P9WHJ3; cell-free RecA intein splicing, fluorescence; inhibition, % (concentration not given with the values); actives 0.75% (n = 290,000); AID 2221; in the data active means inhibition above about 30%;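 further: 0% = vehicle wells and 100% = reference inhibitor control wells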
GFP chromophore: counter-screen GFP chromophore formation inhibition; actives 83% (n = 2,100); EC50, µM; shares compounds with RecA splice inh; cell-free GFP chromophore formation, fluorescence; AID 434968; call rule not given here
Starred values were filed as active, the others as inactive. Unless noted, no stated cut-off is given here; in the data, active means inhibition above about 30%; inactive means the rest.

Screening CSCCC(C(=O)NCc1ccccc1)n1c(C2CCN(C(C)=O)CC2)nc2ccccc21 (stereo unspecified) returned CCHFV vOTU inh 6.
For CCOC(=O)c1cc2c(=O)c3ccccc3oc2nc1C the results were CCHFV vOTU inh -15, VHR inh abs -12, Mtb FBA inh -1, 3CLpro inhibitor 1, GDH-TPI counter -3 and RecA splice inh -2.
For COc1cccc(-c2cc(=O)[nH][nH]2)c1 the results were CCHFV vOTU inh 9, VHR inh abs -29, Mtb FBA inh -1, 3CLpro inhibitor 0, GDH-TPI counter 7, RecA splice inh 98* and GFP chromophore 2.2*.
`Nc1ncnc2c1ncn2-c1ccccc1Cl` gave CCHFV vOTU inh -5, Mtb FBA inh -2 and GDH-TPI counter 5.
`CC(/C=N\NC(=O)CSc1nnc(-c2ccc(Br)cc2)n1-c1ccccc1)=C\c1ccco1` gave CCHFV vOTU inh 6.
Screening C[C@@H]1[C@@H](O)C[C@]2(C[C@@H](O)c3ccccc3O2)O[C@H]1c1ccccc1 returned CCHFV vOTU inh -3.
`COc1cccc(CNn2c(-c3cccc(C)c3)nc3ccccc3c2=O)c1O` gave CCHFV vOTU inh -9, VHR inh abs 24, Mtb FBA inh -2, 3CLpro inhibitor -2, GDH-TPI counter -8 and RecA splice inh -4.
Screening C=CCN1[C@@H](CC(C)C)COc2cc(F)ccc2S1(=O)=O returned CCHFV vOTU inh 6.
Screening COC(=O)[C@@]1(Cc2ccccc2)[C@@H]2C(=CC(=O)[C@H]2CC(=O)C(=O)N(C)C)CN1C(=O)c1ccccc1 returned VHR inh abs 1, Mtb FBA inh 2, 3CLpro inhibitor -1, GDH-TPI counter 4, RecA splice inh 70* and GFP chromophore 16*.
`Cc1ccccc1OCC(=O)Nc1ccccc1N1CCCCC1` gave CCHFV vOTU inh -8, VHR inh abs -12, Mtb FBA inh -1, 3CLpro inhibitor 5, GDH-TPI counter 3, RecA splice inh 32* and GFP chromophore >38.
COCCOC(=O)C1=C(C)N=C2SCCC(=O)N2C1c1ccc(OC(=O)c2ccco2)cc1 (stereo unspecified) was read as CCHFV vOTU inh 2, VHR inh abs 40, Mtb FBA inh 0, 3CLpro inhibitor -4, GDH-TPI counter 11, RecA splice inh 33* and GFP chromophore >38.
For Cc1ccc(Sc2c([N+](=O)[O-])ncn2C)cc1 the results were CCHFV vOTU inh 4, VHR inh abs 23, Mtb FBA inh 1, 3CLpro inhibitor 0, GDH-TPI counter 17, RecA splice inh 53* and GFP chromophore >38.
`CC(=O)Nc1cccc(-c2ccnc3c2CC(C)(C(=O)NCCC(F)(F)F)O3)c1` (stereo unspecified) gave CCHFV vOTU inh 1, Mtb FBA inh 0 and GDH-TPI counter 6.
For CC(C)c1nnc(NC(=O)CCS(=O)(=O)c2nc(-c3cccs3)cc(C(F)(F)F)n2)s1 the results were CCHFV vOTU inh 13, VHR inh abs 15, Mtb FBA inh 5, 3CLpro inhibitor 5, GDH-TPI counter 27, RecA splice inh 32* and GFP chromophore >38.
`O=C(C(=C1N(Cc2ccc(Cl)nc2)CCN1Cc1ccc(Cl)nc1)[N+](=O)[O-])C(Cl)Cl` gave CCHFV vOTU inh -14, VHR inh abs 14, Mtb FBA inh -1, 3CLpro inhibitor -3, GDH-TPI counter 13, RecA splice inh 76* and GFP chromophore 6.5*.
CCc1ccc(Nc2n[n+](-c3ccccc3)c(-c3c(Cl)cccc3Cl)s2)cc1 was read as CCHFV vOTU inh 0, VHR inh abs 37, Mtb FBA inh 1, 3CLpro inhibitor 7, GDH-TPI counter 17, RecA splice inh 49* and GFP chromophore 16*.
`O=C(Cn1c(C(=O)O)cc2ccccc21)c1ccccc1` gave CCHFV vOTU inh -12, VHR inh abs 4, Mtb FBA inh 0, 3CLpro inhibitor 0, GDH-TPI counter 4 and RecA splice inh -1.
For Cc1noc(C)c1COC(=O)CN(C)S(=O)(=O)c1ccc(Cl)cc1 the results were CCHFV vOTU inh -5, VHR inh abs 10, Mtb FBA inh 5, 3CLpro inhibitor 4, GDH-TPI counter -11 and RecA splice inh -1.
For COc1ccc(Nc2ccc(OC)cc2)cc1 the results were CCHFV vOTU inh -3, VHR inh abs -13, Mtb FBA inh -2, 3CLpro inhibitor 1, GDH-TPI counter 9, RecA splice inh 51* and GFP chromophore >38.
Screening Cc1ccccc1-c1nc(CN(C)C(C)c2ccon2)c(C)o1 (stereo unspecified) returned CCHFV vOTU inh 14, VHR inh abs 16, Mtb FBA inh 2, 3CLpro inhibitor -2, GDH-TPI counter 5, RecA splice inh 39* and GFP chromophore 13*.
O=C(NCc1ccco1)c1ccccc1F was read as CCHFV vOTU inh -5, VHR inh abs -2, Mtb FBA inh 3, 3CLpro inhibitor -4, GDH-TPI counter 2 and RecA splice inh -1.
For O=C1/C(=C/c2cccc([N+](=O)[O-])c2)CCc2ccccc21 the results were CCHFV vOTU inh 19, VHR inh abs -11, Mtb FBA inh 1, 3CLpro inhibitor 2, GDH-TPI counter 13, RecA splice inh 45* and GFP chromophore 29*.
For CC(=O)C1=C(c2ccc(Br)cc2)C(=O)c2ccccc2C1=O the results were CCHFV vOTU inh 23, VHR inh abs 26, Mtb FBA inh 0, 3CLpro inhibitor 2, GDH-TPI counter 13, RecA splice inh 58* and GFP chromophore 3.1*.
Screening O=C(Nc1cc(S(=O)(=O)N2CCOCC2)ccc1N1CCCC1)c1ccccc1C(F)(F)F returned CCHFV vOTU inh 5.
Screening COc1ccc(CN2CCC(CNC(=O)Nc3ccc(C)c(F)c3)CC2)cc1 returned CCHFV vOTU inh 0.
